# Bioassay records: PubChem BioAssay, National Center for Advancing Translational Sciences (NCATS)
# This is a sample that favours compounds with a hit; in the whole collection about 8.1% have one here.
# MCF10A rerep – DNA re-replication induction in MCF 10a cells. MCF 10A DNA re-replication, Hoechst nuclear intensity, 48 h. Potency, µM (highest dose often 46.1 µM), without a hit: at the top dose activity, positive = re-replication, actives largely listed as activators. 350,000 tested, 2.9% active. AID 624296; also: % of control where 0% means no effect; nearly all actives have a fitted effect of over 50% in size
# KB-V1 MDR tox – kills drug-selected multidrug resistant KB-V1 cells; Potency, µM (series often up to 46.1 µM), actives largely listed as cytotoxic; KB-V1 MDR cells viability, CellTiter-Glo, 72 h; 400,000 tested, 3.4% active; AID 1347076; also: % is scaled to controls: 0 for no effect and ±100 for the full control effect; nearly all actives have a fitted effect of over 60% in size
#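 qHTS viability screen in drug-selected KB-V1 MDR cells: 72 h compound treatment at 37 degrees C, ATP luminescence end point.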
# ELG1 DNA repair – blocks ELG1-dependent DNA repair in HEK293T cells; 330,000 tested, 2.3% active; HEK293T ELG1-luciferase reporter, luminescence, 16 h; DNA damage induced by 5-fluorouridine; AID 504467; Potency, µM (titrated, usually from 46.1 µM), for the others: at the top dose activity change, negative = inhibition, actives largely listed as inhibitors; also: % is scaled to controls: 0 for no effect and ±100 for the full control effect; nearly all actives have a fitted effect of over 55% in size
#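 HEK293T cells expressing luciferase-tagged ELG1 (2,000/well) received 5-Fluorouridine plus compound or DMSO for 16 hr at 37 °C. Luciferase was read by ONE-Glo luminescence after 30 min at room temperature.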
# KB-3-1 cytotox – kills parental KB-3-1 adenocarcinoma cells | KB-3-1 viability, CellTiter-Glo ATP luminescence, 72 h | Potency, µM (top dose mostly 46.1 µM), most hits filed as cytotoxic | 400,000 tested, 1.4% active; also: % is scaled to controls: 0 for no effect and ±100 for the full control effect; nearly all actives have a fitted effect of over 60% in size
#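 Cells are dispensed, compounds pinned in, plates held at 37 °C for 72 h, then CellTiter-Glo is added and luminescence read after 10 minutes. Cell line: parental KB-3-1 in phenol-red-free DMEM, 10% FBS.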
# SW480 rerep – DNA re-replication induction in SW480 cells. Potency, µM (highest dose often 46.1 µM), for inactives: top-dose re-replication activation, most hits filed as activators. 340,000 tested, 1.8% active. SW480 DNA re-replication, Hoechst DNA content imaging, 48 h. AID 624297; also: % of control where 0% means no effect; nearly all actives have a fitted effect of over 55% in size
#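 Quantitative HTS format with DMSO vehicle controls; 48 hr drug incubation at 37 C, then 40 min Hoechst staining and scanning imager measurement at 405 nm excitation.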
# The depositor's hits bear a star; i = inactive; ? = inconclusive; nt = no result shown; [ ] = another dose, or the depositor's remark. Calls follow the shape of the dose curve; as a rule, active = well fitted curve in the direction sought with a large enough effect; inconclusive = small, poorly fitted or top-dose-only effect, or another doubt; inactive = no such curve, though single readings can be large; an effect the other way counts as inactive or inconclusive. Potency is read from the fitted curve at half-maximal effect.
SMILES,MCF10A rerep,KB-V1 MDR tox,ELG1 DNA repair,KB-3-1 cytotox,SW480 rerep
Cn1cccc1C(C(=O)NC1CCCCC1)N(C(=O)Cc1cccs1)C1CC1 (stereo not given),3%,6.5µM*,-1%,i,-2%
COC(=O)c1ccc(NC(=O)c2nc(SCc3ccccc3F)ncc2Cl)cc1,nt,i,nt,i,nt
COc1ccc(S(=O)(=O)N2CCN(c3ccc(F)cc3)CC2)cc1C(=O)N1CCCC1,-2%,?,-28%,i,1%
COc1cc(C(=O)OCc2ccc(C)cc2)cc(NC(=O)c2cccs2)c1OC,23µM*,?,21µM*,i,?
CC(C)C(=O)NC(C)C(c1cccs1)N1CCN(c2ccccc2)CC1 (stereo not given),10%,13µM*,-27%,i,-5%
C=CCN1C(=O)c2ccccc2Sc2ccc(C(=O)NCCC)cc21,-8%,i,-12%,i,-2%
CCCc1nc(Cl)c(C#N)c2c1CCCC2,?,i,?,i,-2%
CCN1CCc2c(OCc3ccccc3)cccc2C1=O,-2%,?,?,i,-13%
O=C(Nc1ccccc1N1CCN(C(=O)c2ccccc2)CC1)c1cc(Br)ccc1Cl,-187%[0.0737 µM],23µM*,?,?,?
Cc1cc(Cl)c2oc(C(=O)N3CCN(c4ccncc4)CC3)c(C)c2c1,5.8µM*,?,nt,?,12µM*
COc1ccc(-c2csc(C(O)c3ccccc3)n2)cn1 (stereo not given),nt,i,nt,i,nt
O=C(/C=C/c1cccc(Br)c1)N1CCN(c2cccc(C(F)(F)F)c2)CC1,?,?,10%,i,?
Cc1cc(Cl)c(S(=O)(=O)N2CCCC2)cc1OCC(N)=O,-1%,i,12%,i,-5%
Cc1cc(C)c2c(CC(=O)NNC(=O)c3ccccc3)coc2c1,-2%,i,-6%,i,1%
COC(=O)[C@@]1(Cc2ccc(F)cc2)[C@H]2c3cc(C(=O)N4CCCC4)n(CCc4ccc(O)c(O)c4)c3C[C@H]2CN1C(=O)c1ccccc1,5%,nt,-28%,nt,6%
COc1ccc(S(=O)(=O)NCc2ccccn2)cc1Br,-11%,i,5%,i,-1%
Cc1ccc2nc(Nc3nc(CSc4nnc(C)s4)cc(=O)[nH]3)nc(C)c2c1,1%,23µM*,1%,?,?
CN(Cc1ccccc1)C(=O)C1CCCN(Cc2cccc(Cl)c2)C1 (stereo not given),0.29µM*,i,1%,?,-43%
O=C1c2cccc3cccc(c23)C(=O)N1CCN1CCN(CC(O)COCc2ccc(Cl)cc2)CC1 (stereo not given),?,?,21µM*,?,nt
COC(=O)C1=CN(c2cc(C)cc(C)c2)C=C(C(=O)OC)C1c1ccc(OC)c(O)c1,20%,?,-13%,?,?
Cc1nc(NC(=S)NC(=O)c2cncc(Br)c2)ccc1Br,0%,3.7µM*,11%,?,7%
CN(C)c1oc(-c2ccc(OCc3ccccc3)cc2)nc1C#N,?,21µM*,?,i,-97%
CCNS(=O)(=O)c1ccc(C(=O)OCc2cc(=O)oc3cc(OC)ccc23)cc1,15µM*,i,3%,i,?
CCOC(=O)O[C@]1(C(=O)OCCl)CC[C@@H]2[C@H]3CCC4=CC(=O)C=C[C@]4(C)[C@@H]3[C@@H](O)C[C@@]21C,-1%,nt,nt,nt,-5%
Cc1ccc2nc(-c3ccc(SCC(=O)Nc4nc(C)cs4)nc3)[nH]c2c1,?,i,?,?,8%
O=C1CC(c2ccc(F)cc2)Cc2nc(N3CCN(c4ccccc4)CC3)ncc21 (stereo not given),?,i,?,i,-3%
COc1cc2c3c(c1)c(C1=NC(=S)NC1=O)c(O)n3C(C)(C)C=C2C,0%,?,-4%,i,-1%
CCc1ccc(CN(Cc2ccco2)c2cnc(S(C)(=O)=O)nc2C(=O)Nc2ccc(C)c(Cl)c2)cc1,nt,i,nt,i,nt
CCOCCCn1c(SC(C)C(=O)NCC2CCCO2)nc2sc(C)c(C)c2c1=O (stereo not given),-3%,i,-19%,i,-17%
CCOc1ccc2nc(NCCCNC(=O)c3cc(OC)c(OC)c(OC)c3)c(C#N)cc2c1,?,i,6.5µM*,i,10µM*
